Assay [1] deals with T1, Tyrosine-protein kinase receptor TYRO3 (Homo sapiens) (UniProt Q06418).
T1 sequence (whole entry): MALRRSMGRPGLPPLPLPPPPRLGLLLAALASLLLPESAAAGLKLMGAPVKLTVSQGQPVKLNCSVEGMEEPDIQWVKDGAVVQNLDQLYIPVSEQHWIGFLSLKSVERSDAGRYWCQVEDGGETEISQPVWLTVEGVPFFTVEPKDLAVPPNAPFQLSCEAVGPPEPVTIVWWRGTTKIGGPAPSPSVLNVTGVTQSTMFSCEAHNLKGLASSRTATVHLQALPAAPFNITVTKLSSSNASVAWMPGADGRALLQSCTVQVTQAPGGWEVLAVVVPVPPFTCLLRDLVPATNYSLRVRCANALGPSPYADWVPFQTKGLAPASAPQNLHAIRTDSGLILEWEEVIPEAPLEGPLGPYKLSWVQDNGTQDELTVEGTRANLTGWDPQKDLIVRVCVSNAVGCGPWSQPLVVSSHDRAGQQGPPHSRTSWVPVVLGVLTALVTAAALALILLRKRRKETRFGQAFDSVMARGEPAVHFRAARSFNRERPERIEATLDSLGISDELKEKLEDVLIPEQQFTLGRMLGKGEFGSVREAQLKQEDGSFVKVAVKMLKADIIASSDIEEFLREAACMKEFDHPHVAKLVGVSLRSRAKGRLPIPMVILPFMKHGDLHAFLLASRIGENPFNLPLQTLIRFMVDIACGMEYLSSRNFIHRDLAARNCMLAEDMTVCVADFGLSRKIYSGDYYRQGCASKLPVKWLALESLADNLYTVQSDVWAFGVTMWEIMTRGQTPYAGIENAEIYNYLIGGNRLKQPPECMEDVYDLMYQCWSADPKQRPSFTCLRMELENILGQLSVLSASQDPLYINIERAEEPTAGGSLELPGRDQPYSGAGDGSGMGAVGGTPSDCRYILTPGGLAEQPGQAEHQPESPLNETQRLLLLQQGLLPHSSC
Conditions: at 1 µM.

Assay [2] deals with Tyrosine-protein kinase Yes (Homo sapiens) (UniProt P07947). The following applies: at 0.1 µM.
Chain of Tyrosine-protein kinase Yes (Homo sapiens) (P07947 2-543 limits assumed): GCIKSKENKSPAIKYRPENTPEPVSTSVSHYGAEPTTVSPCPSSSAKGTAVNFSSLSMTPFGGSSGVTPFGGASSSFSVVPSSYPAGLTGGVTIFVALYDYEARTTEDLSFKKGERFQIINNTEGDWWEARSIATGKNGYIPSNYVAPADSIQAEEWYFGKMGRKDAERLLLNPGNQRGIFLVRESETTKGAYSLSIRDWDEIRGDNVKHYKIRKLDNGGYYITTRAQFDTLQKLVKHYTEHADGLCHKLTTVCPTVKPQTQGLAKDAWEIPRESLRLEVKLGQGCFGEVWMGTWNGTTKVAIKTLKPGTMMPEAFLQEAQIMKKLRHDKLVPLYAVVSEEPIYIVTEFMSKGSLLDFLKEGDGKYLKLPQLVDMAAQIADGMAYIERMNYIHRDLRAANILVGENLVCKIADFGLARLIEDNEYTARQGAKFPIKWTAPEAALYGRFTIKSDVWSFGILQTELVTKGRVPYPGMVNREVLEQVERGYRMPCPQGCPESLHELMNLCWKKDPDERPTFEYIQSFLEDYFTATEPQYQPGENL
The target is the same in assay [3]. Conditions: at 1 µM.
For assay [4], the target named is T2, Tyrosine-protein kinase ZAP-70 (Homo sapiens) (UniProt P43403).
T2 sequence (whole entry): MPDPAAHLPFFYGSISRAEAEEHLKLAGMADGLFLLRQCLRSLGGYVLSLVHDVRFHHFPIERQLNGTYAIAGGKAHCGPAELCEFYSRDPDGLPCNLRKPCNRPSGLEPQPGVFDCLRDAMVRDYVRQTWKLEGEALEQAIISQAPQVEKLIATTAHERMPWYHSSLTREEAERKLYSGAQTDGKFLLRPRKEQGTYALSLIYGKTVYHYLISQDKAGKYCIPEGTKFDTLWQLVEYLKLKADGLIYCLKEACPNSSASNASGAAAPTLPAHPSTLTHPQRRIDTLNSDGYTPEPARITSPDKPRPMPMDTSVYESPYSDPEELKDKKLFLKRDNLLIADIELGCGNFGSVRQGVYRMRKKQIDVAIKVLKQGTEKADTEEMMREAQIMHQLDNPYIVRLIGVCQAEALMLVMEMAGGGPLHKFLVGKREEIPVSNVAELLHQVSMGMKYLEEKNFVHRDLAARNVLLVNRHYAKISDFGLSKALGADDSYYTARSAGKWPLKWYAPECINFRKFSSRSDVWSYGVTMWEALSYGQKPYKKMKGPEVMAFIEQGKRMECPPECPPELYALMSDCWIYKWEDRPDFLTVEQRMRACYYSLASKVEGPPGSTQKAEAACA
The following applies: at 0.1 µM.

Assay [5] concerns the target T2, Tyrosine-protein kinase ZAP-70 (Homo sapiens). Conditions: at 1 µM.
In assay [6] the target is Serine/threonine-protein kinase B-raf (Homo sapiens) (UniProt P15056). The following applies: at 0.1 µM.
Chain of Serine/threonine-protein kinase B-raf (Homo sapiens) (P15056 whole entry): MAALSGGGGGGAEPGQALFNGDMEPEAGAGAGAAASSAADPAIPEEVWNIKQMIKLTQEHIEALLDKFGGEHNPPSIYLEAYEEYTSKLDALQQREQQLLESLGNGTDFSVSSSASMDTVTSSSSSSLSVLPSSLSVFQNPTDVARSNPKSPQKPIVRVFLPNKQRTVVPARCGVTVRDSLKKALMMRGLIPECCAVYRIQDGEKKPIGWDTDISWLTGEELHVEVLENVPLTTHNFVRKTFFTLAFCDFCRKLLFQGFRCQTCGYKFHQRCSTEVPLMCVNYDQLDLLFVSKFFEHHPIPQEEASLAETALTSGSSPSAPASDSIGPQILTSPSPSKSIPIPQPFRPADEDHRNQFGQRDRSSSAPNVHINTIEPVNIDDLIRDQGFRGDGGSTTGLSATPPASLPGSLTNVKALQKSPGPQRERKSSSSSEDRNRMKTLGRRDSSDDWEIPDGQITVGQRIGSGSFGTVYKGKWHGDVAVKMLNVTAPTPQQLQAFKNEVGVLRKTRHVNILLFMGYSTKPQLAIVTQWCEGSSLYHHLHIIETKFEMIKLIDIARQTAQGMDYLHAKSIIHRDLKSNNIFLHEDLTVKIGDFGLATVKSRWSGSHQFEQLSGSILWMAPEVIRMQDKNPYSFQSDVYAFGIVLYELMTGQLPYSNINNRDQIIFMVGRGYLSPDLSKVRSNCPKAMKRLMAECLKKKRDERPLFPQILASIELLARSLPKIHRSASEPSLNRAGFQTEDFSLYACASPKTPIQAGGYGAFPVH
The target is the same in assay [7]. The following applies: at 1 µM.
In assay [8] the test system is Serine/threonine-protein kinase B-raf (Homo sapiens), P15056 [V600E]. Conditions: at 0.1 µM.
Chain of Serine/threonine-protein kinase B-raf (Homo sapiens), P15056 [V600E] (P15056 whole entry V600E): as the sequence (P15056 whole entry) above, with V600E counted along it
Assay [9] has the same test system. Conditions: at 1 µM.
For assay [10], the target named is RAF proto-oncogene serine/threonine-protein kinase (Homo sapiens) (UniProt P04049). The following applies: at 0.1 µM.
Chain of RAF proto-oncogene serine/threonine-protein kinase (Homo sapiens) (P04049 whole entry): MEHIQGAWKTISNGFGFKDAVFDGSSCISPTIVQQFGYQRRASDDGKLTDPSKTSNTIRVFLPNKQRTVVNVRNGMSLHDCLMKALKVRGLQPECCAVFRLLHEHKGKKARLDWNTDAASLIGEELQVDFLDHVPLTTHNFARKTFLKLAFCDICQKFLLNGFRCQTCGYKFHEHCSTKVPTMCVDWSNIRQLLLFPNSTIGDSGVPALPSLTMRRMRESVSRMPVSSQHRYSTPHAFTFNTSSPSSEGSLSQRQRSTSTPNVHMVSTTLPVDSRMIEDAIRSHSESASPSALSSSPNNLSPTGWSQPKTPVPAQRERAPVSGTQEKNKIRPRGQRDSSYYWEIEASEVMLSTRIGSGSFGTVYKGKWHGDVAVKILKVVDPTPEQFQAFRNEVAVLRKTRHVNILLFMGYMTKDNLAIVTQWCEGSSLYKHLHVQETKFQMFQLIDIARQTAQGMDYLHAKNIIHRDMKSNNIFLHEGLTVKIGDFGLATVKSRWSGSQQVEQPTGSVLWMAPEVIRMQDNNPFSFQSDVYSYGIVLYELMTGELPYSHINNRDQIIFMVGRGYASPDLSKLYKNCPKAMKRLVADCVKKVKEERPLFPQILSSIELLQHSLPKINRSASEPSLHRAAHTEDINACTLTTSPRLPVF
For assay [11] the target is unchanged. Conditions: at 1 µM.
Assay [12] addresses T3, Interleukin-1 receptor-associated kinase 4 (Homo sapiens) (UniProt Q9NWZ3).
T3 sequence (whole entry): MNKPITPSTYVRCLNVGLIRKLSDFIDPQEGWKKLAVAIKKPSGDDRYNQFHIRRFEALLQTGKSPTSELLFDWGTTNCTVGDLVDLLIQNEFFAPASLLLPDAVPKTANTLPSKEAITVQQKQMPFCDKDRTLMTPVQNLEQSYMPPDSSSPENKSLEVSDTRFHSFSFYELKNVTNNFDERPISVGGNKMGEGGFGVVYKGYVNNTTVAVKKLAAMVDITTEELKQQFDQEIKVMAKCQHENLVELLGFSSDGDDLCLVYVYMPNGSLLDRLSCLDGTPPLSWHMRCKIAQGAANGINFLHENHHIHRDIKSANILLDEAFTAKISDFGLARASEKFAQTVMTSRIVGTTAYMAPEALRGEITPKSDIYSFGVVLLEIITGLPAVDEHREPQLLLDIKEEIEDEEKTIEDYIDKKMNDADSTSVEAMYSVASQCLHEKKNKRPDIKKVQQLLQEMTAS
Conditions: at 0.1 µM.

For assay [13], the target named is T3, Interleukin-1 receptor-associated kinase 4 (Homo sapiens). The following applies: at 1 µM.
Assay [14] addresses Leucine-rich repeat serine/threonine-protein kinase 2 (Homo sapiens) (UniProt Q5S007). Conditions: at 0.1 µM.
Assay [15] shares this target. Conditions: at 1 µM.
Assay [16] deals with Leucine-rich repeat serine/threonine-protein kinase 2 (Homo sapiens), Q5S007 [G2019S]. The following applies: at 0.1 µM.
Chain of Leucine-rich repeat serine/threonine-protein kinase 2 (Homo sapiens), Q5S007 [G2019S] (Q5S007 whole entry G2019S): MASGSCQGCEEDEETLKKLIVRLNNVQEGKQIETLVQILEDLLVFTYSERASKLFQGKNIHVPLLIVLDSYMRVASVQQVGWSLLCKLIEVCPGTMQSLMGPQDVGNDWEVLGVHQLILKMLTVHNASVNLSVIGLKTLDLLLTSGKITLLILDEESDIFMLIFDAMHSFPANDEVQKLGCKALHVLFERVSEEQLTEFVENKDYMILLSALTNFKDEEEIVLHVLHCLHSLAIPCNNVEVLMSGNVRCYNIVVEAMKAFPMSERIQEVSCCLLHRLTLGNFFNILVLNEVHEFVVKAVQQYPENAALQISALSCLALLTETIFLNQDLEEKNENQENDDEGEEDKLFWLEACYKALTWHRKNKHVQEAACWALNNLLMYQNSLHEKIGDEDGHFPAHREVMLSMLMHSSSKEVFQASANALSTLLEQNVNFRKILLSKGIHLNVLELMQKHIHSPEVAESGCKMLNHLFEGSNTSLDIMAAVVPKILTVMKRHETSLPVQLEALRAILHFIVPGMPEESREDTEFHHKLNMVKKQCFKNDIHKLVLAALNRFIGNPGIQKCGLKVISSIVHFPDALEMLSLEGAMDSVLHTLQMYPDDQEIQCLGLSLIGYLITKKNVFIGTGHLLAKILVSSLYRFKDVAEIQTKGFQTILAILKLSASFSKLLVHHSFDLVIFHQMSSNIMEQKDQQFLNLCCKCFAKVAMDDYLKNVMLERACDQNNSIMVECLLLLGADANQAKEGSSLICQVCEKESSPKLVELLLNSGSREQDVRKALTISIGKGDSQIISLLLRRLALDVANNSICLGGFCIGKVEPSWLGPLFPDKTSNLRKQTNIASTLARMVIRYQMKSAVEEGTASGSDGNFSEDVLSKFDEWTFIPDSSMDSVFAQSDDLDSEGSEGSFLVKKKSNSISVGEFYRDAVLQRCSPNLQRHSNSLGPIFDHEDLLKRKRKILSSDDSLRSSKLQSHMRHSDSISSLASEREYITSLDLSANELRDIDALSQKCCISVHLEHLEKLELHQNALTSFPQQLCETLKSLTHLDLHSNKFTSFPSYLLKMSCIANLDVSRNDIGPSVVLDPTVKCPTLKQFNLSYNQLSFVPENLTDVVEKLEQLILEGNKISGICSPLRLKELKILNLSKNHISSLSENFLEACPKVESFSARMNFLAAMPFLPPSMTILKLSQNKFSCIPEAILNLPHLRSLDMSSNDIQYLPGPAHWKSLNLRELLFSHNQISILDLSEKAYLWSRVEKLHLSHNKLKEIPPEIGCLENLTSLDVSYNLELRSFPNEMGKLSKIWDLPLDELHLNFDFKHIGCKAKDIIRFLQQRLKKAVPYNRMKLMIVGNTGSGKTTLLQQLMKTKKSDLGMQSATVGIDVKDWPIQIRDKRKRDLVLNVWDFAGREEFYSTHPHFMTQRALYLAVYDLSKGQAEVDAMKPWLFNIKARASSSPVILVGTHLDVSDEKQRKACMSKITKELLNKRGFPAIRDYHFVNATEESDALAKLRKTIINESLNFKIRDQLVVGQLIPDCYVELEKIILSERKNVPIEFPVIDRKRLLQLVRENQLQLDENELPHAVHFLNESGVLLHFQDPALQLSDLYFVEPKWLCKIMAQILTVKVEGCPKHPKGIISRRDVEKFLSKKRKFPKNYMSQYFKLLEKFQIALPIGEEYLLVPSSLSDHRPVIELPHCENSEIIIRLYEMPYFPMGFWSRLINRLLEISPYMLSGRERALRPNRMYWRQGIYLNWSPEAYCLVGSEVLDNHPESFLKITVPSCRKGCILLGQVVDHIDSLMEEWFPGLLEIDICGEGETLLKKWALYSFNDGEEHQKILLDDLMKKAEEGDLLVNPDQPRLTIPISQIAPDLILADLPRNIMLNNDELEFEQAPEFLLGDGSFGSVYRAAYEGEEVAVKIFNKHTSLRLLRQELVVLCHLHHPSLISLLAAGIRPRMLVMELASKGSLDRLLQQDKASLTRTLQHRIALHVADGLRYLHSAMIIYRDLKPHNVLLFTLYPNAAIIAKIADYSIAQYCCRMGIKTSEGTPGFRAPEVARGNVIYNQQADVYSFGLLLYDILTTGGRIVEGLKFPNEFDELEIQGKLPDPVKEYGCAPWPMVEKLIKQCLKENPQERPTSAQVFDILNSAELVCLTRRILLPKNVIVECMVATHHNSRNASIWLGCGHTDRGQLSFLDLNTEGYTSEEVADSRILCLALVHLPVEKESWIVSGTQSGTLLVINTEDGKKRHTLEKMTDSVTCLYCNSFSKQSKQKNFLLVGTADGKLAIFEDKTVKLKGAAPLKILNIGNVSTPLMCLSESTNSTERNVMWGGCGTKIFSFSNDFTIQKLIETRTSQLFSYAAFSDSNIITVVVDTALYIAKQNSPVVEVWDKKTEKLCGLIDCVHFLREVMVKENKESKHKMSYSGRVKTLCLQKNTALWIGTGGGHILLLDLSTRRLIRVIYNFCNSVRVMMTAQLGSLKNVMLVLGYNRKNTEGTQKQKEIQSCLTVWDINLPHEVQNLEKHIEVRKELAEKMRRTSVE
For assay [17] the test system is unchanged. The following applies: at 1 µM.

The values that follow come from ChEMBL document CHEMBL1961873, “Compounds: GSK PKIS; Assays: Nanosyn kinase panel” (2012).

Structures are written as SMILES. “And” between values parts separate entries of the source, which are not always exact repeats. Equal entries are not always repeated.

Chain of Leucine-rich repeat serine/threonine-protein kinase 2 (Homo sapiens) (Q5S007 whole entry): as the sequence (Q5S007 whole entry G2019S) above, with S2019G counted along it

For the molecule `O=C(O[C@H]1CN[C@H](C#Cc2cc3ncnc(Nc4ccc(OCc5cccc(F)c5)c(Cl)c4)c3s2)C1)N1CCOCC1`, the inhibition in assay [1] turned out to be 5.62%; in [2] it was 0.43%; in assay [3], 8.74%; in assay [4] it was 3.21%; in [5] it was 0.2%; in assay [6], 9.9%. Besides, the inhibition in [7] amounted to 7.06%; in assay [8] it was 8.49%; in assay [9] it was 6.1%; in assay [10] it was 10.3%; in [11] it was 0.51%; in assay [12], 1.13%. In addition, the inhibition in assay [13] worked out at 2.48%; in assay [14], 2.8%; in [15], 7.32%; in assay [16] it was 4.61%; in assay [17], 8.39%.
Take `Nc1nccc(-c2c(-c3ccc(F)cc3)ncn2C2CCNCC2)n1`: the inhibition was 1.14% and -0.71% in assay [1]; -1.29% and 0.36% in [2]; 11.9% and 16.2% in assay [3]; 1.4% and 0.85% in assay [4]; -2.69% and 1.59% in assay [5]; -2.89% and 1.95% in assay [6]. The inhibition in assay [7] is -0.2% and 7.76%; in [8], -4.19% and 1.23%; in [9] it was 0.9% and 7.41%; in assay [10], -3.57% and -1.58%; in assay [11], 8.14% and -2.89%; in assay [12], 3.05% and 0.88%. Besides, the inhibition is -1.58% and -0.23% in assay [13]; -1.76% and 1.62% in assay [14]; 3.33% and 3.21% in assay [15]; 0.34% and 3.78% in assay [16]; 4.42% and 3.38% in [17].
Turning to `COc1cc(N2CCN(C(C)C)CC2)ccc1Nc1nc(Nc2cccc3ncccc23)c2cc[nH]c2n1`, the inhibition in assay [1] is -0.92%; in assay [2] it was -0.19%; in assay [3] it was 1.79%; in assay [4], -0.91%; in assay [5], -0.16%; in [6], -0.4%. In addition, the inhibition was 0.61% in [7]; 0.32% in [8]; 1.11% in assay [9]; 0.02% in assay [10]; 10.1% in [11]; 5.39% in assay [12]. For the same molecule, the inhibition in assay [13] was -0.29%; in assay [14], 13%; in assay [15], 23.2%; in assay [16], 24.5%; in [17], 63%.
With `CN(C)CCNC(=O)Nc1ccc(N(C)c2ccnc(Nc3ccc(CS(C)(=O)=O)cc3)n2)cc1`, the inhibition in assay [1] came to 5.87%; in [2], 0.55%; in [3], 2.71%; in assay [4] it was 1.7%; in [5] it was 1.48%; in assay [6] it was 4.53%. For the same molecule, the inhibition in [7] was 5.12%; in assay [8] it was 5.5%; in [9], 6.71%; in assay [10], -0.51%; in [11] it was -0.82%; in [12] it was -4.3%. The inhibition in [13] is 2.15%; in [14], 4.46%; in assay [15], 11.5%; in assay [16], 6.1%; in assay [17] it was 23%.
Take `CNC(=O)c1cncc(/C=C/c2ccccc2C)c1`: the inhibition was 3.96% in [1]; 4.29% in assay [2]; 9.93% in [3]; 1.58% in assay [4]; 2.36% in assay [5]; 6.43% in [6]. For the same molecule, the inhibition in assay [7] is 7.91%; in assay [8] it was 6.48%; in assay [9], 6.88%; in assay [10], 5.82%; in assay [11], -2.68%; in assay [12] it was -0.44%. Further, the inhibition stood at 2% in [13]; 3.81% in assay [14]; 6.67% in [15]; 4.65% in assay [16]; 9.68% in [17].
Take `CS(=O)(=O)Nc1ccc(-c2cc(-c3ccccc3)cc(C(N)=O)c2N)cc1`: the inhibition was 0.42% in assay [1]; 0.79% in [2]; 4.67% in assay [3]; -2.43% in assay [4]; -3.4% in assay [5]; 2.34% in assay [6]. Further, the inhibition in assay [7] was 3.97%; in assay [8], 2.93%; in assay [9] it was 3.58%; in assay [10] it was -0.86%; in [11], -4.37%; in [12], 0.55%. For the same molecule, the inhibition in [13] came out at 1.37%; in assay [14] it was 1.64%; in [15], 4.15%; in [16] it was 3.87%; in assay [17], 5.66%.
As to `NC(=O)c1ccc2c(-c3ccnc(NCCCO)n3)c(-c3ccc(F)cc3)nn2c1`, the inhibition in assay [1] is 3.98%; in [2] it was 2.77%; in [3], 10.9%; in [4], 1.7%; in assay [5], 1.63%; in assay [6], 10.9%. Also, the inhibition was 22.2% in assay [7]; 9.67% in assay [8]; 19.7% in assay [9]; -3.29% in [10]; -4.3% in assay [11]; 1.46% in assay [12]. For the same molecule, the inhibition is 2.22% in [13]; 5.47% in assay [14]; 7.44% in assay [15]; 6.54% in [16]; 9.18% in assay [17].
